The source of these data is PubChem BioAssay (EPA / NIEHS).

Inconclusive results are not listed. Active and inactive are the calls of the source. Rule for the calls: active = hit-call score of the fitted dose curve at least 0.9, where 1 is the maximum; inconclusive = response in the unintended direction; inactive = score below 0.9.

In one assay the target is Retinoic acid receptor RXR-alpha (Homo sapiens) (UniProt P19793). Description: OT_NURR1_NURR1RXRa_0480: Odyssey Thera (OT) 8-hour HEK293T Protein Complementation Assay for Nurr1/retinoid X receptor (RXR) (AID 2283385). Summed up: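 HEK293T cells expressing Nurr1 and RXRα fused to reporter fragments were dosed with compound for 8 hours. Complex formation was read as fluorescence intensity and analysed as gain of signal against DMSO as baseline.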
Chain of Retinoic acid receptor RXR-alpha (Homo sapiens) (P19793 whole entry, looked up, the tested form may be a part): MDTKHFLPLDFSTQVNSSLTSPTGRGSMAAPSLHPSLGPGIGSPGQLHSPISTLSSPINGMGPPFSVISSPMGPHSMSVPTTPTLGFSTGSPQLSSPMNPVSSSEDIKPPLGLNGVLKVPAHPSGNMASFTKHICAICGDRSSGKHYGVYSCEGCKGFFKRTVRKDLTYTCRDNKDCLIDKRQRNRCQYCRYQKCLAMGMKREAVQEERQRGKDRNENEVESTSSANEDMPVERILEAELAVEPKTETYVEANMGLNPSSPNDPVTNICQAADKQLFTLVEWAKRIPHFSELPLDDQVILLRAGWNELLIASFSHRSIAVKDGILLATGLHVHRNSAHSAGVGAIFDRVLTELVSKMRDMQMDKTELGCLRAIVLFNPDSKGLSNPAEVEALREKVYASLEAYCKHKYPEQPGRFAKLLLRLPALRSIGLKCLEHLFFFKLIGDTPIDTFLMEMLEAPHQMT
With `Cc1cc(C)cc(C)c1`, the compound was called inactive.

Consider `CC(C)(C)c1ccccc1O`, for which the call was inactive.

As for `O=C(N[C@H]1CN2CCC1CC2)c1ccc2c(c1)OCCO2`, the outcome was inactive.

Take `CN(N=O)C(N)=O`: the compound was classed as inactive.

As for `Oc1c(Br)cc(Br)cc1Br`, the result was inactive.

The AC50 is the concentration at which the activity in the assay is half-maximal. Take `O=C1c2ccccc2C(=O)C1C(=O)C(c1ccccc1)c1ccc(Cl)cc1` (stereo unspecified): the AC50 is 50 µM (active).

On to `C=CC(Cl)CCl` (stereo unspecified), for which the result was inactive.

As to `Cc1cc(Cl)ccc1OC(C)C(=O)O` (stereo unspecified), the compound was classed as inactive.

Take `O=C(O)COc1ccc(Cl)cc1`: the outcome was inactive.

As for `O=CCCl`, the result was inactive.

For the next assay the target is unchanged. Description: OT_NURR1_NURR1RXRa_1440: Odyssey Thera (OT) 24-hour HEK293T Protein Complementation Assay for Nurr1/retinoid X receptor (RXR) (AID 2283386). The procedure, abridged: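 HEK293T cells were dosed with compound and read 24 h later by fluorescence intensity in a protein-fragment complementation format, where Nurr1–RXRα interaction reconstitutes a split reporter. Activity was fitted as gain of signal relative to DMSO baseline.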
For the compound `COc1ccc(N)cc1`, the AC50 is 13.8 µM (active).

As for `Clc1cccc(Cl)c1`, the result was inactive.

For `Cc1cc(C)cc(C)c1`, the compound was classed as inactive.

On to `CC(C)(C)c1ccccc1O`, for which the compound was classed as inactive.

On to `CC(O)(CS(=O)(=O)c1ccc(F)cc1)C(=O)Nc1ccc(C#N)c(C(F)(F)F)c1` (stereo unspecified), for which the call was inactive.

On to `N#CCCC(Br)(C#N)CBr` (stereo unspecified), for which the compound was called inactive.

Take `O=C(N[C@H]1CN2CCC1CC2)c1ccc2c(c1)OCCO2`: the outcome was inactive.

Take `N#CS`: the compound was called inactive.

`COc1ccccc1N`: the result was inactive.

For the compound `CCN(CCO)CCO`, the result was inactive.

As to `Oc1c(Br)cc(Br)cc1Br`, the outcome was inactive.

Consider `O=C1c2ccccc2C(=O)C1C(=O)C(c1ccccc1)c1ccc(Cl)cc1` (stereo unspecified), for which the AC50 is 73.2 µM (active).

For the compound `O=[N+]([O-])c1ccccc1O`, the compound was classed as inactive.

In the case of `CNC(=O)O/N=C/C(C)(C)S(C)(=O)=O`, the call was inactive.

For `C=CC(Cl)CCl` (stereo unspecified), the result was inactive.

For another assay, the target named is Peroxisome proliferator-activated receptor gamma (Homo sapiens) (UniProt P37231). Description: OT_PPARg_PPARgSRC1_0480: Odyssey Thera (OT) 8-hour Protein-Complementation Assay for Peroxisome Proliferator-activated Receptor Gamma / SRC-1 Co-activator (AID 2283387).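 Note: nuclear to cytoplasmic split Venus YFP fluorescence ratio reporting PPARg SRC-1 interaction.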 Summed up: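 Split-YFP (IFP1/IFP2) PPARg/SRC-1 reporter, HEK293T, 37 °C, 5% CO2; 8 h compound; formaldehyde fix + Draq5; high-content imaging, N/C ratio, ≥350 cells/image, positive direction vs DMSO.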
Chain of Peroxisome proliferator-activated receptor gamma (Homo sapiens) (P37231 whole entry, looked up): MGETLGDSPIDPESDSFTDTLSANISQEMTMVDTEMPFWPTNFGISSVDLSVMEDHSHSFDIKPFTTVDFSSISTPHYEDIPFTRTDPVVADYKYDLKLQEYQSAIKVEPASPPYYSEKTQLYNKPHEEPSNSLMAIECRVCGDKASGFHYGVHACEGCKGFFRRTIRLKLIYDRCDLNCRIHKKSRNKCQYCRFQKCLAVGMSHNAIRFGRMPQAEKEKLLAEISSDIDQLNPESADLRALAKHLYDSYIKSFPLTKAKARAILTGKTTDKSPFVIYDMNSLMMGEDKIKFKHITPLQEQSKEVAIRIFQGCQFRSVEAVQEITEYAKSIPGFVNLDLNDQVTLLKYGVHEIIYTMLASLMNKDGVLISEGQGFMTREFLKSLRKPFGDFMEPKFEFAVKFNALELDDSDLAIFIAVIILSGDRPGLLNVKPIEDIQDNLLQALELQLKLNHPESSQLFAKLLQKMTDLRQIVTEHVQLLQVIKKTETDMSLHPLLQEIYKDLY
For `N#CCC#N`, the compound was classed as inactive.

`O=CCCl`: the compound was called inactive.

As to `CC(C)N(C(=O)CCl)c1ccccc1`, the compound was called inactive.

Another assay shares this target. The assay is described as follows: OT_PPARg_PPARgSRC1_1440: Odyssey Thera (OT) 24-hour Protein-Complementation Assay for Peroxisome Proliferator-activated Receptor Gamma/ SRC-1 Co-activator (AID 2283388).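 Note: nuclear to cytoplasmic ratio of reconstituted Venus YFP fluorescence in fixed imaged cells.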 The procedure, abridged:
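Readout is the 488 nm N/C fluorescence ratio from fixed, Draq5-stained HEK293T cells after 24 h compound exposure. Cells carried transiently transfected PPARg and SRC-1 fused to Venus fragments, transfected 48 h before treatment.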
For the compound `COc1ccc(N)cc1`, the compound was classed as inactive.

On to `Clc1cccc(Cl)c1`, for which the call was inactive.

With `O=[N+]([O-])c1ccc(Cl)c([N+](=O)[O-])c1`, the result was inactive.

For `N#CCC#N`, the call was inactive.

For the compound `CCC[CH2][Sn]([Cl])([Cl])[CH2]CCC`, the result was inactive.

Take `CC(C)(C)c1ccccc1O`: the outcome was inactive.

As for `CC(O)(CS(=O)(=O)c1ccc(F)cc1)C(=O)Nc1ccc(C#N)c(C(F)(F)F)c1` (stereo unspecified), the compound was classed as inactive.

`N#CCCC(Br)(C#N)CBr` (stereo unspecified): the result was inactive.

For the compound `O=C(N[C@H]1CN2CCC1CC2)c1ccc2c(c1)OCCO2`, the compound was called inactive.

Regarding `CC(=Cc1ccccc1)[N+](=O)[O-]`, the outcome was inactive.

As for `N#CS`, the compound was called inactive.

Consider `COc1ccccc1N`, for which the result was inactive.

On to `CCN(CCO)CCO`, for which the compound was called inactive.

With `CN(N=O)C(N)=O`, the result was inactive.

Regarding `Oc1c(Br)cc(Br)cc1Br`, the result was inactive.

Consider `O=C1c2ccccc2C(=O)C1C(=O)C(c1ccccc1)c1ccc(Cl)cc1` (stereo unspecified), for which the AC50 was 69.3 µM (active).

As for `O=[N+]([O-])c1ccccc1O`, the call was inactive.

As for `CNC(=O)O/N=C/C(C)(C)S(C)(=O)=O`, the compound was classed as inactive.

As to `C=CC(Cl)CCl` (stereo unspecified), the result was inactive.

As for `Cc1cc(Cl)ccc1OC(C)C(=O)O` (stereo unspecified), the compound was called inactive.

For `O=C(O)COc1ccc(Cl)cc1`, the result was inactive.

As to `O=CCCl`, the call was inactive.

In the case of `CC(C)N(C(=O)CCl)c1ccccc1`, the outcome was inactive.
